About 83,000 compounds went through this panel and 20% of them were active in at least one assay; those are over-represented in the sample as a whole.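 Growth was measured after 48 h exposure to one concentration of compound in 96-well plates. Values under 10 count as active.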 A number with no mark means an inactive call. Active and inactive are the calls of the source.
Assays:
Experiment in all cases: NCI-60 one-dose screen, 48 h (100 = growth as untreated, 0 = no growth, -100 = all killed)
Conditions in all cases: 10 µM unless noted
[1] = test system: NCI-H23 lung
[2] = test system: NCI-H322M lung
[3] = test system: HOP-62 NSCLC
[4] = test system: NCI-H460 lung
[5] = test system: HOP-92 NSCLC
[6] = test system: NCI-H522 lung
[7] = test system: A549/ATCC NSCLC
[8] = test system: 786-0 renal
[9] = test system: COLO 205 colon
[10] = test system: DU-145 prostate
[11] = test system: K-562 leukemia
[12] = test system: MALME-3M melanoma
[13] = test system: MDA-MB-231 breast
[14] = test system: RXF 393 renal
[15] = test system: SF-268 CNS
[16] = test system: SF-295 CNS
[17] = test system: SF-539 CNS
[18] = test system: UACC-257 melanoma
[19] = test system: M14 melanoma
[20] = test system: HCT-15 colon

| Structure (SMILES) | growth [1] | growth [2] | growth [3] | growth [4] | growth [5] | growth [6] | growth [7] | growth [8] | growth [9] | growth [10] | growth [11] | growth [12] | growth [13] | growth [14] | growth [15] | growth [16] | growth [17] | growth [18] | growth [19] | growth [20] |
| --- | --- | --- | --- | --- | --- | --- | --- | --- | --- | --- | --- | --- | --- | --- | --- | --- | --- | --- | --- | --- |
| O=c1c(-c2nc3ccccc3[nH]2)cc2ccccc2n1Cc1cn(Cc2ccccc2Cl)nn1 | 56.9% | 52.3% | 35.1% | 6.86% (active) | 11.3% | 45.1% | 15.4% | -20.2% (active) | 54% | 18.1% | 30.7% | 5.45% (active) | -21% (active) | 13.1% | 45.2% | 32.9% | 4.13% (active) | 56.8% | 38.4% | 19.7% |
| FC(F)(F)c1cccc(Nc2nc3ccccc3nc2Nc2cccc(C(F)(F)F)c2)c1 | 39.7% | -28% (active) | 2.35% (active) | -59.4% (active) | 6.66% (active) | -57.1% (active) | 3.08% (active) | -75.3% (active) | -87.2% (active) | -1.33% (active) | -19.6% (active) | -81.6% (active) | -56.3% (active) | -89.6% (active) | -9.63% (active) | -78.9% (active) | -78.7% (active) | -75.1% (active) | -69.9% (active) | 2.32% (active) |
| COc1cc(-c2c3c(cn2S(=O)(=O)c2ccccc2)-c2nc(N)sc2CC3)cc(OC)c1OC | 44% | 41% | 53.5% | 6.37% (active) | 60.2% | 19.9% | 30.7% | 43.4% | -1.14% (active) | 0.0609% (active) | 8.08% (active) | 42.4% | 19.3% | 2.6% (active) | 40.7% | 11.2% | -31.8% (active) | 74% | 34.4% | 27.5% |
| CCN(CC)CCCNc1ccnc2cc3ccccc3cc12 | 83.3% | 76% | -9.44% (active) | 45.5% | 55.6% | 51.8% | 46.6% | 66.8% | 74.8% | 73.8% | 66.3% | 40.6% | 56.4% | 35.7% | 60.2% | -34% (active) | 30.8% | 75.5% | 81.9% | 43.2% |
| O=C(c1nc2ccccc2[nH]1)C1C(c2ccc(F)cc2)C2CC3CCCCC3N2[C@@]12C(=O)Nc1ccc(Cl)cc12 (stereo not given in full) | 57.2% | 60.6% | 71.8% | 21.4% | 44.2% | 57.3% | 29.3% | 48.3% | 40.3% | 60.5% | 29.4% | 42.6% | 43.3% | 9.81% (active) | 57% | 29% | 55.5% | 58.9% | 40.7% | 28% |
| COc1ccc(Cn2c(Br)c3c(c2Br)-c2nc(N)sc2CC3)cc1 | 57.3% | 66.6% | 35.5% | 15.7% | 58.5% | 2.16% (active) | 39.1% | 56.8% | 66.9% | 57% | 4.07% (active) | 21.9% | 37% | 16.3% | 45.2% | 70.3% | 39.9% | 70.4% | 13.9% | 29.9% |
| O=C(Nc1ccc(Cl)cc1F)c1cc(Br)ccc1O | 4.02% (active) | 7.3% (active) | 1.76% (active) | 4.27% (active) | -12.8% (active) | -12.9% (active) | 7.61% (active) | 3.02% (active) | 51.5% | 17.2% | 8.83% (active) | -16.9% (active) | -26.1% (active) | 7.94% (active) | 13.6% | -48.3% (active) | 7.34% (active) | -15.8% (active) | 8.91% (active) | 4.84% (active) |
| CC(=O)c1ccc2oc(=O)n(Cc3ccc(C#N)cc3)c(=O)c2c1 | 103% | 100% | 103% | 106% | 95.2% | 99.5% | 103% | 103% | 114% | 111% | 117% | 96.9% | 107% | 114% | 99.1% | 99.1% | 96.8% | 108% | 108% | 98.9% |
| Fc1cccc(COc2ccc(Nc3ncnc4onc(-c5ccccc5)c34)cc2)c1 | 18.1% | 23.1% | 33.4% | 2.61% (active) | 46.3% | 5.66% (active) | 19.9% | 8.18% (active) | 8.73% (active) | -29.8% (active) | 12.1% | 41% | 13.8% | -26.6% (active) | 29.2% | 2.77% (active) | -42.4% (active) | 54.8% | -23% (active) | 20.2% |
| O=C1/C(=C/c2ccc(O)cc2)COc2ccc(O)c(O)c21 | 35.9% | 79% | 51.5% | 8.73% (active) | 52.7% | -47.7% (active) | 34.5% | 25.4% | 91.8% | 17% | 4.59% (active) | -6.72% (active) | 20.2% | 9.98% (active) | 24.5% | 95.6% | -13.7% (active) | 63.2% | 64.7% | -29.3% (active) |
| COc1cc2nc(-c3cnc(N(C)C)nc3)nc(NC3CCN(Cc4ccccc4)CC3)c2cc1OC | -33.8% (active) | -85.7% (active) | -70.4% (active) | -71.1% (active) | -76.8% (active) | -64.2% (active) | -66.3% (active) | -71% (active) | -82.5% (active) | -83.9% (active) | -40.4% (active) | -74.4% (active) | -87.7% (active) | -78.6% (active) | -60% (active) | -92% (active) | -92.9% (active) | 24.1% | -80.6% (active) | -85.9% (active) |
| COC(=O)c1cc2c(n1Cc1ccccc1)-c1oncc1CCC2 | 81.5% | 114% | 72.9% | 94.7% | 75.3% | 39.1% | 49.3% | 92.3% | 55% | 102% | 17.8% | 49.5% | 64.2% | 73.7% | 86.8% | 74.7% | 69.1% | 76.2% | 57.5% | 40.9% |
| COc1ccc(CCN2C(=O)CCSC2=S)cc1 | 80% | 87.6% | 18.6% | 77% | 41.9% | 11.1% | 96.6% | 16.8% | 36.3% | 13.8% | 29.2% | 76.7% | 59.2% | 18.7% | 46.2% | 67.2% | 7.31% (active) | 85.4% | 61.2% | 12.4% |
| O=c1oc2ccc(I)cc2c(=O)n1-c1ccc(Cl)cc1F | -9.99% (active) | 5.32% (active) | -3.85% (active) | 3.56% (active) | -6.61% (active) | -17.1% (active) | 6.01% (active) | 8.94% (active) | 52.1% | 19.5% | 4.68% (active) | -21.2% (active) | -12.6% (active) | 4.98% (active) | 12% | -48.1% (active) | 7.99% (active) | -15.1% (active) | 9.12% (active) | 2.13% (active) |
| Nc1ccccc1-c1ccc(-c2ccc(Cl)cc2)c2c1[nH]c1ccccc12 | 77% | 64% | 79.5% | 88.6% | 7.99% (active) | 73.5% | 67.9% | 76.5% | 78.5% | 75.9% | 58.9% | 90.2% | 62.2% | 53.4% | 64.8% | 88.2% | 86.3% | 81% | 49.3% | 73.2% |

Source: PubChem BioAssay (NCI)
